These results are taken from PubChem BioAssay (NCI).

Test systems include DU-145 prostate; K-562 leukemia; MALME-3M melanoma; MDA-MB-231 breast; RXF 393 renal; SF-268 CNS; SF-295 CNS; SF-539 CNS; UACC-257 melanoma; M14 melanoma.
Assay in all cases: NCI-60 one-dose screen, 48 h (100 = growth as untreated, 0 = no growth, -100 = all killed)
Holding throughout (conditions): 10 µM unless noted

“And” between values parts separate entries of the source, which are not always exact repeats. Identical values can stand only once. About 83,000 compounds went through this panel and 20% of them were active in at least one assay; those are over-represented in the sample as a whole.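 Note: values are percent growth. 100 is the growth of untreated cells, values between 100 and 0 indicate rising inhibition; between -100 and 0 indicates cell death.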 The source made the active and inactive calls. How the source made its calls: active means growth percent below 10; inactive means the rest.

On to `CO[C@@H]([CH2][Hg][O]C(=O)c1ccccc1)[C@@H]([CH2][Hg][O]C(=O)c1ccccc1)OC`, for which the growth in the test on DU-145 prostate is 91.4% (inactive); with K-562 leukemia, 30.1% (inactive); in the test on MALME-3M melanoma, 35.6% (inactive); in the test on MDA-MB-231 breast, 88.9% (inactive); with RXF 393 renal, 114% (inactive); with SF-268 CNS, 102% (inactive). The growth is 106% (inactive) in the test with SF-295 CNS, 102% (inactive) in the test on SF-539 CNS, 90.7% (inactive) in the test on UACC-257 melanoma and 79.5% (inactive) in the test on M14 melanoma.
For the molecule `CC(C)CCC1C(=O)NC(=O)NC1=O`, the growth in the test with DU-145 prostate is 109% (inactive); with K-562 leukemia, 109% (inactive); with MALME-3M melanoma, 88.9% (inactive); in the test on MDA-MB-231 breast it was 97.3% (inactive); with RXF 393 renal it was 117% (inactive); with SF-268 CNS it was 96.2% (inactive). Also, the growth with SF-295 CNS was 98.4% (inactive); in the test on UACC-257 melanoma, 95.5% (inactive); in the test on M14 melanoma it was 99.9% (inactive).
As to `COc1cc2c(cc1OC)[C@@H]1C(=O)c3ccc4c(c3O[C@@H]1CO2)C[C@H](C(C)C)O4`, the growth in the test with DU-145 prostate is 85.5% (inactive); with K-562 leukemia it was 19.9% (inactive); in the test with MALME-3M melanoma, 56.5% (inactive); in the test on MDA-MB-231 breast, 78.3% (inactive); in the test with RXF 393 renal, 102% (inactive); in the test on SF-268 CNS it was 79.7% (inactive). In addition, the growth with SF-295 CNS is 18.6% (inactive); in the test with SF-539 CNS, 70.7% (inactive); in the test on UACC-257 melanoma it was 58% (inactive); in the test with M14 melanoma, 75.4% (inactive).
For the molecule `O=C(O)c1ccccc1N(CCO)CCCl`, the growth was 103% (inactive) in the test on DU-145 prostate; 100% (inactive) in the test on K-562 leukemia; 87.1% (inactive) with MALME-3M melanoma; 112% (inactive) in the test on MDA-MB-231 breast; 102% (inactive) in the test on RXF 393 renal; 103% (inactive) in the test on SF-268 CNS. Also, the growth is 99.8% (inactive) in the test with SF-295 CNS, 84.6% (inactive) in the test on SF-539 CNS, 99% (inactive) with UACC-257 melanoma and 96% (inactive) with M14 melanoma.
`COC(=O)[C@@H](C)C[C@H](Cc1ccccc1)NC(=O)c1cccc([C@@H](C[C@H](C(C)C)N(C)C(=O)[C@@H](NC(=O)[C@H]2CCCCN2C)C2CC2)OC(C)=O)n1`: the growth in the test on DU-145 prostate was 3.09% (active); in the test with K-562 leukemia it was 6.15% (active); with MALME-3M melanoma, 67.1% (inactive); with MDA-MB-231 breast, -20.4% (active); with RXF 393 renal, 23.4% (inactive); in the test on SF-268 CNS, 18.6% (inactive). Moreover, the growth in the test on SF-295 CNS is 3.47% (active); in the test with SF-539 CNS, -15% (active); with UACC-257 melanoma it was 36.4% (inactive); in the test on M14 melanoma, 1.47% (active).
As to `CCCCCCCCCCCCCCCC[N+](C)(C)C`, the growth is -91.4% (active) and 15.9% (inactive) with DU-145 prostate; -70% (active) and 9.42% (active) with K-562 leukemia; -76.5% (active) and 13.8% (inactive) in the test with MALME-3M melanoma; -76.5% (active) and -8.58% (active) in the test with MDA-MB-231 breast; -31.9% (active) with RXF 393 renal; -57.5% (active) and -3.48% (active) with SF-268 CNS. Further, the growth in the test with SF-295 CNS is -65.5% (active) and 10.1% (inactive); in the test on SF-539 CNS it was -67.3% (active) and -8.94% (active); in the test on UACC-257 melanoma, 61.2% (inactive); with M14 melanoma, -87.8% (active) and -43.2% (active).
As for `C[C@]12CCc3sc(Nc4ccc(O)cc4)nc3C1=CC[C@@H]1[C@@H]2CC[C@]2(C)C(=O)CC[C@@H]12`, the growth in the test on DU-145 prostate is 10.4% (inactive); in the test on K-562 leukemia it was 10.8% (inactive); in the test with MALME-3M melanoma, 29.7% (inactive); with MDA-MB-231 breast, 35.3% (inactive); in the test on RXF 393 renal it was -16.2% (active); in the test on SF-268 CNS, 58.3% (inactive). Besides, the growth in the test with SF-295 CNS was 52.5% (inactive); in the test on SF-539 CNS, -3.84% (active); in the test with UACC-257 melanoma, 73.4% (inactive); with M14 melanoma, 58.1% (inactive).
Turning to `CC1=CC(=Nc2ccc(N(CCCl)CCCl)cc2)C=C(C)C1=O`, the growth is -39.4% (active) in the test on DU-145 prostate; 17.4% (inactive) with K-562 leukemia; 8.43% (active) in the test with MALME-3M melanoma; 40.8% (inactive) with MDA-MB-231 breast; -80.3% (active) with RXF 393 renal; -9.09% (active) in the test with SF-268 CNS. The growth in the test with SF-295 CNS was 14.9% (inactive); in the test with SF-539 CNS, 4.45% (active); in the test on UACC-257 melanoma it was 19.3% (inactive); in the test with M14 melanoma it was 29.5% (inactive).
In the case of `Cc1cc[c-]cc1.Fc1c[c-]c(-c2ccccn2)c(F)c1.[Pt+2].c1ccc([PH+](c2ccccc2)c2ccccn2)cc1`, the growth is 59.1% (inactive) in the test on DU-145 prostate; 23.9% (inactive) in the test on K-562 leukemia; -2.32% (active) with MALME-3M melanoma; 67.8% (inactive) in the test with MDA-MB-231 breast; 32.6% (inactive) with RXF 393 renal; 62.1% (inactive) in the test with SF-268 CNS. Further, the growth in the test with SF-295 CNS was 72% (inactive); in the test on SF-539 CNS, 72.3% (inactive); in the test with UACC-257 melanoma it was 87.2% (inactive); in the test on M14 melanoma, 62.1% (inactive).
As to `CN(C)c1ccc(N)cc1`, the growth in the test on DU-145 prostate was 113% (inactive) and 58.4% (inactive); in the test with K-562 leukemia, 83.7% (inactive) and 44.9% (inactive); with MALME-3M melanoma, 115% (inactive) and 95.7% (inactive); in the test with MDA-MB-231 breast, 88% (inactive) and 58.6% (inactive); in the test with RXF 393 renal it was 109% (inactive) and 84.7% (inactive); with SF-268 CNS it was 97.9% (inactive) and 65.8% (inactive). The growth in the test with SF-295 CNS was 110% (inactive) and 59.9% (inactive); with SF-539 CNS it was 104% (inactive) and 67% (inactive); in the test with UACC-257 melanoma it was 92.5% (inactive) and 4.45% (active); in the test on M14 melanoma, 101% (inactive).
With `CCCCOCCOP(=O)(OCCOCCCC)OCCOCCCC`, the growth with DU-145 prostate is 115% (inactive); in the test with K-562 leukemia, 88.3% (inactive); with MALME-3M melanoma it was 111% (inactive); in the test with MDA-MB-231 breast, 99% (inactive); with RXF 393 renal, 100% (inactive); with SF-268 CNS it was 98.5% (inactive). For the same molecule, the growth with SF-295 CNS was 103% (inactive); with SF-539 CNS it was 99.6% (inactive); with M14 melanoma, 106% (inactive).
In the case of `O=NN1CCCCC1`, the growth with DU-145 prostate is 107% (inactive); in the test on K-562 leukemia, 121% (inactive); in the test on MALME-3M melanoma, 120% (inactive); in the test on MDA-MB-231 breast it was 95.9% (inactive); in the test with RXF 393 renal it was 118% (inactive); in the test on SF-268 CNS, 96.1% (inactive). Besides, the growth in the test on SF-295 CNS was 119% (inactive); in the test on SF-539 CNS it was 91.8% (inactive); with UACC-257 melanoma, 97.8% (inactive); with M14 melanoma it was 103% (inactive).
Take `N#CC(C#N)=C(C#N)C#N`: the growth with DU-145 prostate is 110% (inactive); in the test with K-562 leukemia, 108% (inactive); in the test with MALME-3M melanoma it was 108% (inactive); with MDA-MB-231 breast, 106% (inactive); in the test with RXF 393 renal, 111% (inactive); in the test on SF-268 CNS, 96% (inactive). The growth is 93.7% (inactive) with SF-539 CNS, 97.8% (inactive) in the test on UACC-257 melanoma and 102% (inactive) in the test on M14 melanoma.
For the molecule `O=CC1(c2ccccc2)CCN(Cc2ccccc2)CC1`, the growth in the test on DU-145 prostate is 106% (inactive); with K-562 leukemia it was 105% (inactive); with MALME-3M melanoma it was 105% (inactive); with MDA-MB-231 breast it was 104% (inactive); in the test with RXF 393 renal, 115% (inactive); in the test on SF-268 CNS, 99.6% (inactive). For the same molecule, the growth in the test with SF-295 CNS was 99% (inactive); with SF-539 CNS it was 106% (inactive); with UACC-257 melanoma, 99.5% (inactive); in the test on M14 melanoma, 98.8% (inactive).
